Each structure is given as a SMILES string. About 13,000 (27%) of roughly 48,000 compounds showed an effect of 50% or more. Some of the results follow.

The test system of the assay is Wolbachia pipientis. Briefly: Anti-Wolbachia Cell-Based Screen. The class given is functional. On the set-up: scale not given: in the data most compounds retested in dose-response had high values. The following applies: 5 µM.
For `O=C(c1cccc(O)c1)N1C[C@@H](CN2CCCCC2)[C@@H](CO)C1`, the “Percent Effect” value is recorded as 36.38%.
Then `Cc1cccc(CN2C(=O)CC[C@@H]3[C@H]2CCN3Cc2ccc(F)cc2)n1.O=C(O)C(F)(F)F.O=C(O)C(F)(F)F`, with -9.661%.
For `CC(C)(C)c1ccc(C2(C(=O)NCCS(C)(=O)=O)CC2)cc1`, the “Percent Effect” value is on record as 2.157%.
The same measure for `CCN1CC(CN(C)c2cc(C)nc(N)n2)Oc2ccccc21` (stereo not drawn): 10.5%; for `CC(C)(C)c1cc(NC(=O)CN2CCCC2Cn2cccn2)on1` (stereo not drawn): 83.96%.
The same measure for `O=C1CC[C@H](C(=O)N(CCc2ccccc2)C2CCOC2)N1` (stereo partly drawn): -17.91%; for `CCCc1nc(CNc2cc(CS(C)(=O)=O)ccc2Cl)no1`: -7.067%.
With `Cc1ccc(C2COCCN2C(=O)c2ccc(CN(C)C)cc2)o1` (stereo not drawn), the “Percent Effect” value is given as -6.944%.
The same measure for `CCc1nc(CN2CCCN(Cc3cnn(C)c3)CC2)no1`: -7.215%; for `Cc1oc(-c2ccccc2)nc1C(=O)NC1=NCCS1`: -10.94%; for `COc1ccc2c(c1)CC(NCc1cccc(CO)c1)CC2` (stereo not drawn): -7.175%.
Then `Cc1cccc(NC2CCN(C(=O)Nc3ccc(F)c(F)c3)CC2)n1`, with 86.81%; and `CN1CCC(NC(=O)Nc2ccc(F)c(Br)c2)C1=O` (stereo not drawn), with -1.465%; and `CNC(=O)Cc1noc(-c2cc3c(s2)CCC(C)C3)n1` (stereo not drawn), with -12.44%.
Then `O=c1ccc(-c2cccs2)nn1CN1CCCCCC1`, with 6.119%; and `CC(O)CN1CCC(CNCc2ccc(C#N)cc2)CC1` (stereo not drawn), with 2.816%; and `COCC1c2nnn(CC3CC3)c2CCN1C(=O)CS(C)(=O)=O` (stereo not drawn), with -0.612%.
With `O=C(Cc1csc(-c2ccccc2)n1)N[C@@H](C(=O)O)c1ccccc1`, the “Percent Effect” value was 112.5%.
Then `CC(C)[C@@H]1CN(C(=O)CCc2ccc(F)cc2)C[C@H]1C(=O)O`, with -26.1%; and `Cc1cc(CN2CCCC(Cn3cncn3)C2)on1` (stereo not drawn), with 123.2%; and `COc1ccc2c(c1)CCCC2CC(=O)NCC(C)(C)C(=O)O` (stereo not drawn), with -16.88%.
On to `c1cncc(COCC2CNCc3nccn3C2)c1` (stereo not drawn), for which the “Percent Effect” value was 6.541%.
As for `O=C(COC1CCCC1)N1C[C@@H]2CN(Cc3ccoc3)CCO[C@@H]2C1.O=C(O)C(F)(F)F`, the “Percent Effect” value is on record as -10.48%.
Then `CCCc1cc(C(=O)N(C)Cc2ccc(OC)c3ncccc23)n(C)n1`, with -87.89%; and `CN(Cc1ccncc1)C(=O)c1ccc(F)c(NS(C)(=O)=O)c1`, with 4.431%.
Then `Cc1ncc2c(n1)CN(CCOc1ccc3c(c1)CCC(=O)N3)CC2`, with 3.437%.
The same measure for `Cc1cc(NC(=O)CNc2cccc(C(=O)N3CCCC(O)C3)c2)no1` (stereo not drawn): -4.959%.
With `c1ccc(-c2nc3c(c(NCCn4ccnn4)n2)CCNCC3)nc1`, the “Percent Effect” value is listed as -1.189%.
The same measure for `Cc1cncc(C2CCCN(Cc3cccn3C)C2)n1` (stereo not drawn): 4.46%; for `CC(NC(=O)CCCc1ccc(Cl)cc1)c1nnn[nH]1` (stereo not drawn): -9.693%.
For `CO[C@@H]1CC[C@H]2[C@H]1OCCN2Cc1ccc(F)cc1.O=C(O)C(F)(F)F`, the “Percent Effect” value came out at 109.6%.
The same measure for `O=C1NCCN1C1CCN(Cc2ccccn2)CC1`: -4.193%; for `COC(=O)CCCn1ccnc1-c1ccccc1`: 2.023%; for `O=C(CCN1CCOC(C(F)(F)F)C1)NCc1ccccc1Cl` (stereo not drawn): 4.795%.
In the case of `CCN(Cc1cccc(F)c1)Cc1nc2c(cnn2C)c(=O)[nH]1`, the “Percent Effect” value was determined as 117.6%.
`CCN(Cc1noc(CC(C)C)n1)C[C@]1(O)CCCN2CCCC[C@@H]21`: the “Percent Effect” value was 2.054%.
The same measure for `O=c1cc(CN(Cc2ccco2)C2CC2)nc2ccc(Br)cn12`: -5.391%; for `CCOCCN1CCN(Cc2coc(-c3cccc(F)c3)n2)CC1`: 74.94%.
As for `OCC1CCCN(c2ncnc3c2Cc2ccccc2OC3)C1` (stereo not drawn), the “Percent Effect” value is 5.574%.
With `COc1ncccc1CNCc1c(C)nn(C)c1N(C)C`, the “Percent Effect” value is recorded as 96.94%.
The same measure for `Cc1n[nH]/c(=N\C(=O)c2c3c(nc4onc(C)c24)CCC3)s1`: 84.01%; for `CC(=O)N1CCO[C@@H]2CN(S(=O)(=O)c3ccccc3F)C[C@@H]2C1`: -1.494%; for `CCc1nn(C)c(Cl)c1CN1CCCC2(CC1)CN(C)C(=O)O2` (stereo not drawn): 89.96%.
Then `CC(C)Cc1cc(C(=O)NC(C)(C)CN2CCCCCC2)on1`, with 2.202%.
The same measure for `CCN(C(=O)NCc1cccnc1N(C)C)C(C)c1cccnc1` (stereo not drawn): -18.28%; for `CN(Cc1ccc(Br)s1)Cn1nc(-c2ccc(F)cc2)oc1=O`: 11.33%.
Regarding `O=C(Cc1ccsc1)N1CCCC(CNS(=O)(=O)Cc2ccccc2)C1` (stereo not drawn), the “Percent Effect” value was -10.03%.
`CCCn1cnnc1CNCc1c[nH]nc1-c1ccc(F)cc1`: the “Percent Effect” value is -2.592%.
The same measure for `Cc1cc(C)nc(Nc2cccc(C3CCCN(S(C)(=O)=O)C3)n2)n1` (stereo not drawn): 85.5%; for `Cc1nc(O)c2nnn(C[C@H]3CCCN3C(=O)c3ccccc3C)c2n1`: 143.4%.
On to `O=C(Cc1ccc2c(c1)CCO2)Nc1cccnc1-n1cncn1`, for which the “Percent Effect” value was -24.6%.
For the compound `Cc1nc(NC(=O)CN2CCOC(Cn3cccn3)C2)sc1C` (stereo not drawn), the “Percent Effect” value is on record as -8.379%.
Then `C[C@@H]1CN(C(=O)c2cnc(C3CC3)nc2)CC[C@@]1(O)C1CCOCC1`, with -14.06%; and `CN1CCN(c2ccc(NCc3ccc(OC(F)(F)F)cc3)cn2)CC1`, with -13.31%; and `COC1CN(C(=O)NCC(N)=O)CCC(=O)N(C)c2ccccc21` (stereo not drawn), with 111.8%.
`CC(C)S(=O)(=O)N1CCCC(c2nnc(Cn3ccnc3)n2C)C1` (stereo not drawn): the “Percent Effect” value is reported as -6.159%.
`CC(C)N1C(=O)CC(NC(=O)c2cc(Cl)sc2Cl)C1=O` (stereo not drawn): the “Percent Effect” value is recorded as -12.95%.
Then `COc1ccc(Cc2nnc(SC)o2)cc1OC`, with -1.582%.
With `O=c1ccc2c(n1CC1CC1)CCN(c1ncccn1)CC2`, the “Percent Effect” value is 91.07%.
The same measure for `C1CC(CN2CCOCC3(CCN(C4CCOCC4)C3)C2)CCO1` (stereo not drawn): -8.937%; for `Cn1ccc(C(=O)NCc2ccc(CN3CCCC3)cc2)cc1=O`: 100.9%.
The same measure for `Cn1ccc(C(=O)N2CCCC(Cc3cccc4cccnc34)C2)n1` (stereo not drawn): 100.6%.
Then `Cn1cc(CN2CCOC3(CCCN(c4cccc(F)c4)C3)C2)cn1.O=C(O)C(F)(F)F.O=C(O)C(F)(F)F` (stereo not drawn), with -4.147%.
On to `CCOCCN1Cc2cnn(C)c2C(COCC)C1.O=C(O)C(F)(F)F.O=C(O)C(F)(F)F` (stereo not drawn), for which the “Percent Effect” value was -55.01%.
`CN(c1ccc(F)cc1)S(=O)(=O)c1cc2c(c(C(=O)O)c1)OCCO2`: the “Percent Effect” value is -14.55%.
Take `c1cnnc(N2CCCC2CNCc2noc(C3CC3)n2)c1` (stereo not drawn): the “Percent Effect” value came to 124.8%.
The same measure for `O=C(c1ccnnc1)N1CCc2onc(CN3CCCC3)c2C1`: -11.85%.
Then `Cl.N#Cc1ccc(NC(=O)C2CSCN2)cc1` (stereo not drawn), with 137.5%; and `O=C(CCC(=O)N1CCCC1c1cccs1)N1CCc2sccc2C1` (stereo not drawn), with 12.25%.
The same measure for `O=C(CCNC(=O)NC1CCN(C2CC2)CC1)NCc1ccccc1`: -15.75%.
For `CCC(=O)NCC(=O)NCC1(c2c(F)cccc2F)CCCC1`, the “Percent Effect” value was found to be -0.7519%.
In the case of `Cn1nc2c(cc1=O)CN(Cc1nc(-c3ccoc3)no1)CC2`, the “Percent Effect” value came to -6.043%.
The same measure for `OC1CCN(Cc2cc3c(cc2Br)OCCO3)CC1`: 23.9%.
The same measure for `CC(Cn1cccn1)NCc1csc(-c2ccccc2)n1` (stereo not drawn): 5.94%; for `Cn1cc(CN2CCCC3(CCN(Cc4ccncc4)C3=O)C2)cn1` (stereo not drawn): 102%; for `CC(C)n1ccc(-c2cc(C(=O)NC3CC3)c3ccccn23)n1`: -8.678%.
The same measure for `CN1CCCC1c1ccnc(-c2ccccn2)n1` (stereo not drawn): 114%; for `COCCC(=O)N1CCCC1c1csc(Nc2ccccn2)n1` (stereo not drawn): 105.2%.
Consider `OCCCN1CCOC(c2ccc(F)cc2)C1` (stereo not drawn), for which the “Percent Effect” value worked out at 108.3%.
The same measure for `CC(NC(=O)CCc1cccs1)c1nnc2n1CCCCC2` (stereo not drawn): 108.8%; for `CCOCC(=O)NCc1cc(C2CC2)n(C2CCCC2)n1`: 2.551%.
The same measure for `N#Cc1c(Cl)nsc1NCc1ccc(N2CCSCC2)cc1`: -6.213%; for `CC(C)c1nn(C)c(N(C)C)c1CNCCC(=O)NC1CCCC1`: -3.602%.
The same measure for `Cc1nn(C)c(C)c1C1CCCN1CCOc1ccccc1C#N` (stereo not drawn): -7.684%; for `CCOCCNc1nc(C2CCCC2)nc2c1cnn2C`: -2.506%.
Consider `CCNC(=O)[C@@H]1C[C@H](n2cc(CC3CCCCC3)nn2)CN1`, for which the “Percent Effect” value is reported as 16.21%.
Turning to `CCn1ccnc1CN(C)c1nc(-c2ccc(Cl)cc2)nc2c1CNC2`, the “Percent Effect” value was -33.82%.
With `O=C(O)c1ccnc(-c2ccnc(COc3cccc(F)c3)n2)c1`, the “Percent Effect” value is given as -102.4%.
As to `CS(=O)(=O)c1ccccc1C(=O)NCCCN1CCc2ccccc2C1`, the “Percent Effect” value amounted to 5.39%.
The same measure for `CCNC(=O)N1CC(c2nc(Cc3ccccc3)no2)C1`: -5.949%.
The same measure for `Cc1csc2ncc(-c3ccnc(N4CCC[C@H](C(N)=O)C4)n3)c(=O)n12`: 107.6%; for `Cc1cc(C(=O)Nc2cc(C3CC3)n[nH]2)c2c(C)nn(C)c2n1`: 94.33%; for `Cc1ccc(-n2nc(C)c3c(C)cc(OCC(=O)NC(C)C)nc32)cc1`: 109.8%.
The same measure for `CN1C(=O)CCc2cc(NC(=O)C3CCCC3)ccc21`: -13.79%.
With `Cc1ccsc1C(=O)N1CCc2ncc(Cn3cccn3)n2CC1`, the “Percent Effect” value is -18.82%.
As to `CC1CCN(C(=O)[C@H]2CC[C@@H]3[C@@H](CCN3Cc3nccs3)O2)CC1.O=C(O)C(F)(F)F`, the “Percent Effect” value is 83.2%.
As to `Cn1cnnc1S(=O)(=O)C1CCN(S(=O)(=O)c2ccc(F)c(Cl)c2)CC1`, the “Percent Effect” value was -4.538%.
For the compound `CN(C)C(=O)CN1CCC2(C1)CN(CC1CCOC1)C2.O=C(O)C(F)(F)F.O=C(O)C(F)(F)F` (stereo not drawn), the “Percent Effect” value was -5.986%.

These data come from ChEMBL document CHEMBL3988442, “University of Dundee, Small-Polar-MMV Screening Library” (2021).
